Assay results as given in PubChem BioAssay AID1454 (National Center for Advancing Translational Sciences (NCATS), 2008).
Among all 130,000 compounds or so, about 550 (0.42%) were called active. Entries that show only a call come without a potency. Not shown: some 4% with an inconclusive outcome. This is one part of a sample in which actives are shown more often than they occur. The call rests on the fitted dose curve; in most records, active means well fitted inhibition curve with a large enough effect; inconclusive means small, poorly fitted or top-dose-only effect, or effect the other way; inactive means flat fitted curve, though single readings scatter.

assay: qHTS Assay for Inhibitors of the ERK Signaling Pathway using a Homogeneous Screening Assay; Stimulation with EGF; conditions: HEK293-V1b, EGF-stimulated phospho-ERK AlphaScreen; series mostly up to 57.5 µM; further: nearly all actives have a fitted effect of over 55% in size
Description: NIH Chemical Genomics Center [NCGC]
NIH Molecular Libraries Screening Centers Network [MLSCN]
Assay Submitter (PI): Dr. Wei Zheng, NCGC/NIH
The Ras/extracellular-signal-regulated kinase (ERK) mitogen activated protein (MAP) kinase signaling pathway (ERK1/2 cascade) plays a key role in transmitting signals from the cell surface to the nucleus (Nishida and Gotoh 1993; Chang and Karin, 2001). The cascade is initiated by the small G-protein Ras, which recruits Raf from the cytosol, where activation occurs. Alternatively, this pathway can be activated by elevating intracellular cAMP, or by activation of a receptor tyrosine kinase as epidermal growth factor receptor.
Activation of the ERK pathway is essential in increased cell division and cell survival. Sustained and constitutive activation of the ERK pathway, however, has been linked to uncontrolled cell proliferation, increased cell survival, and tumor progression. Thus, the ERK has been as an attractive target for cancer chemotherapy in the past few years (Sebolt-Leopold and Herrera, 2004). Given its physiological and pathological importance, assessment of ERK phosphorylation has been broadly performed in both basic research and drug discovery. Most assays for the measurement of ERK phosphorylation use the antibody-based detection methods, such as western blot and ELISA. These assays require multiple reagent additions with cell wash steps and are not suitable for high throughout screening.
The current cell-based ERK phosphorylation assay was performed using AlphaScreen platform. AlphaScreen is a two bead-based proximity-dependent chemical energy transfer luminescent assay platform. The assay reagents (ERK SureFire(TM) kit) were supplied from TGR BioSciences (Australia). In the presence of specific antibodies, phosphorylated ERK will bring "donor" and "acceptor" beads to a proximity range (<200 nm), and subsequently lead a chemical luminescent reaction upon exciting donor beads with 680 nm laser. To exclude the assay-related false positives, we used a biotinylated rabbit IgG to perform counter-screen. The biotinylated antibody mimics the phosphorylated ERK1/2 for bringing streptavidin coated beads and protein-A coated beads to a proximity range for the AlphaScreen detection.
NCGC Assay Protocol Summary:
HEK293 cells stably expressing type-1 vasopressin receptor (V1b) were maintained in DMEM medium (Invitrogen, Carlsbad, CA) at 37C under a humidified atmosphere containing 5% CO2 and 95% air. The medium contained 10% FBS, 2 mM L-glutamine, non-essential amino acid, pyruvate and 50 U/ml penicillin and 50 ug/ml streptomycin (Invitrogen). The aliquots of frozen cells were stored at -135C and used for the compound screening. All compounds were screened as titrations from 0.6 nM to 46 uM final concentration. Epidermal growth factor (EGF) was used to stimulate the ERK phosphorylation pathway. The ERK phosphorylation in cells was determined using an AlphaScreen assay kit provided by […]. Data were normalized to the controls for basal activity (DMSO only) and 100% activation (25 nM EGF). AC50 values were determined from concentration-response data modeled with the standard Hill equation.
(1) Seed 4 ul/well of resuspended frozen HEK293 cells containing 2000 cells in white 1536-well plates for overnight with 1% FBS at 37C under a humidified atmosphere containing 5% CO2 and 95% air.
(2) Add 23 nL compounds in DMSO solution. The final titration was 0.6 nM to 46 uM.
(3) Incubate at 37C for 30 min.
(4) Dispense 0.5uL EGF (25 nM in final)
(5) Incubate at 37C for 5 min.
(6) Dispense 0.5uL of 1:2 diluted 5x lysis buffer.
(7) Incubate at 37C for 10 min.
(8) Dispense 1.5uL of mixture of activation buffer and reaction buffer with AlphaScreen beads (streptavidin donor beads and protein-A acceptor beads, 10 ng/well for each).
(9) Incubate at room temperature for 5 hr.
(10) Detect the assay plate in an EnVision plate reader (PerkinElmer) using the AlphaScreen detection mode.
[…]
Potency means the concentration at half of the fitted maximal effect.

Question: Which Potency does the source give for `N#Cc1c(Cl)c(Cl)c(Cl)c(C#N)c1Cl` here?
Answer: 3.98 µM (active)

Question: For `Fc1ccc(C2N3CCCN23)cc1` (stereo not given), which activity change, negative = inhibition is on record?
Answer: inactive

Question: For `Cc1cc(-c2n[nH]c(=S)n2-c2ccc(C)c(C)c2)no1`, which Potency is on record?
Answer: 3.98 µM (active)

Question: With `CCCCCCCCCCCCn1ccc(=N)cc1` as the compound, how does the Potency read?
Answer: 22.4 µM (active)

Question: Which activity change, negative = inhibition does the source give for `O=c1[nH]c(=O)n(-c2ccc(F)cc2)c(O)c1C=NCCN1CCCCC1` here?
Answer: inactive

Question: With `O=C1CC(=O)N(Cc2ccccc2)C(=O)N1CCCCCCN1C(=O)CC(=O)N(Cc2ccccc2)C1=O` as the compound, how does the activity change, negative = inhibition read?
Answer: inactive

Question: With `C1CC[C@H]([C@@]23C[C@H](C[C@H]4CCCN[C@H]42)[C@@H]2CCCCN2C3)NC1` as the compound, how does the activity change, negative = inhibition read?
Answer: -0.522% [at 11.5 µM] (inactive)

Question: Which activity change, negative = inhibition does the source give for `O=c1[nH]c(=O)n(CCc2ccc(F)cc2)c(O)c1/C=N/N1CCCCC1` here?
Answer: inactive

Question: With `CNC(=O)Nc1ccc(C(O)(C(=O)OC)C(F)(F)F)cc1` (stereo not given) as the compound, how does the activity change, negative = inhibition read?
Answer: inactive

Question: For `CCCCC/C=C\C/C=C\C/C=C\C=C\[C@H](CCCC(=O)O)OO`, which activity change, negative = inhibition is on record?
Answer: -6.51% [at 11.5 µM] (inactive)

Question: With `CCCCC(=O)N/N=C/c1c(O)n(-c2ccccc2)c(=O)[nH]c1=O` as the compound, how does the activity change, negative = inhibition read?
Answer: inactive

Question: Which activity change, negative = inhibition does the source give for `COc1ccc(-n2c(O)c(C(C)=Nc3ccc4c(c3)CCC4)c(=O)[nH]c2=O)cc1` here?
Answer: inactive

Question: For `COC1=C[C@]23CCCN2CCc2cc4c(cc2[C@@H]3[C@@H]1O)OCO4`, which activity change, negative = inhibition is on record?
Answer: -6.17% [at 11.5 µM] (inactive)

Question: With `CN1CCN(/N=C/c2c[nH]c3ccccc23)CC1` as the compound, how does the activity change, negative = inhibition read?
Answer: inactive

Question: For `CC(=O)Cc1ccc(OC(C)C)cc1`, which activity change, negative = inhibition is on record?
Answer: inactive
